Experimental data reported in the supplement of paper PMC10849652.
Targets with a hit are over-represented here; the source holds about 7,900 in all. About 0.6% of all pairs of compound and target were hits. Unmarked numbers belong to inactive results.

Compound: c1cn2cc(-c3ccc4cn[nH]c4c3)nc(Nc3ccc(N4CCOCC4)cc3)c2n1 [entospletinib]
Test: log2 fold change, soluble protein after heating vs DMSO (PISA); higher = thermal stabilisation; K562 cells, 10 uM, 30 min; active = over 0.2 and 3.5 SD of the protein, either way, in both replicates (recomputed)
Procedure, shortened: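 Quantification of soluble protein used TMTpro 16plex LC-MS/MS, with channel sums equalised. Samples were the supernatant after 21,000xg for 90 min of pooled aliquots from K562 cells (2×10^6 cells/mL) treated with 10 μM compound for 30 min, heated for 3 min over 48°C-58°C, and extracted in PBS with 0.5% NP-40 at 4°C. Values, from duplicates, describe thermal stability against control samples on a log2 fold-change scale.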

Chain of UniProt Q5T655 (Q5T655 whole entry, looked up): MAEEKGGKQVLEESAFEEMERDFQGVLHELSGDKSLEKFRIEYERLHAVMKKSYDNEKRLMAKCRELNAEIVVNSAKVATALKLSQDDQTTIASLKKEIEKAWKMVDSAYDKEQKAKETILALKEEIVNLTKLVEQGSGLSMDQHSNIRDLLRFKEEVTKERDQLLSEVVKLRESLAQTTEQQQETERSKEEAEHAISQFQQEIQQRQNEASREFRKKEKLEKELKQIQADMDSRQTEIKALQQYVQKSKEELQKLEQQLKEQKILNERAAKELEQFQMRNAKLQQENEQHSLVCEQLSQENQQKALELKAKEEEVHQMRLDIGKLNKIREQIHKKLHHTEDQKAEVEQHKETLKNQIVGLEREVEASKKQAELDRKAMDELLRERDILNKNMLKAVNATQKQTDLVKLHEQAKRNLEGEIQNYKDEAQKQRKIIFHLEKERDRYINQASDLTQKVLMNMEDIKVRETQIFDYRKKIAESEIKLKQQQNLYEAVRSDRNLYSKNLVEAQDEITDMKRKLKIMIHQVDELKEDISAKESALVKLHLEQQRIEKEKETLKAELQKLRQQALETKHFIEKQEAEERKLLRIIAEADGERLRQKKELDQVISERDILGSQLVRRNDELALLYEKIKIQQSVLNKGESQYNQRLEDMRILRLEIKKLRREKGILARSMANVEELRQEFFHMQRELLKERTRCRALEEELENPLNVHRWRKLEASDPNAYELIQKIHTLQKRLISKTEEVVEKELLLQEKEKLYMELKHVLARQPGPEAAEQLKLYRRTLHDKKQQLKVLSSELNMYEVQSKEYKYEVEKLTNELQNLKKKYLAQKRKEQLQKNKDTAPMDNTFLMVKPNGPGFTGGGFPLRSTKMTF
Chain of UniProt Q8N668 (Q8N668 whole entry, looked up): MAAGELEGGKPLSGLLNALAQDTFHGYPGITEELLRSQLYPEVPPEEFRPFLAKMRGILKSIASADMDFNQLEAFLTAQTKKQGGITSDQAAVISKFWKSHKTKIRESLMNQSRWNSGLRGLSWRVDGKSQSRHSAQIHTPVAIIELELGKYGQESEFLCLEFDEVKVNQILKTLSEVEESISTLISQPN
Chain of UniProt O75122 (O75122 whole entry, looked up): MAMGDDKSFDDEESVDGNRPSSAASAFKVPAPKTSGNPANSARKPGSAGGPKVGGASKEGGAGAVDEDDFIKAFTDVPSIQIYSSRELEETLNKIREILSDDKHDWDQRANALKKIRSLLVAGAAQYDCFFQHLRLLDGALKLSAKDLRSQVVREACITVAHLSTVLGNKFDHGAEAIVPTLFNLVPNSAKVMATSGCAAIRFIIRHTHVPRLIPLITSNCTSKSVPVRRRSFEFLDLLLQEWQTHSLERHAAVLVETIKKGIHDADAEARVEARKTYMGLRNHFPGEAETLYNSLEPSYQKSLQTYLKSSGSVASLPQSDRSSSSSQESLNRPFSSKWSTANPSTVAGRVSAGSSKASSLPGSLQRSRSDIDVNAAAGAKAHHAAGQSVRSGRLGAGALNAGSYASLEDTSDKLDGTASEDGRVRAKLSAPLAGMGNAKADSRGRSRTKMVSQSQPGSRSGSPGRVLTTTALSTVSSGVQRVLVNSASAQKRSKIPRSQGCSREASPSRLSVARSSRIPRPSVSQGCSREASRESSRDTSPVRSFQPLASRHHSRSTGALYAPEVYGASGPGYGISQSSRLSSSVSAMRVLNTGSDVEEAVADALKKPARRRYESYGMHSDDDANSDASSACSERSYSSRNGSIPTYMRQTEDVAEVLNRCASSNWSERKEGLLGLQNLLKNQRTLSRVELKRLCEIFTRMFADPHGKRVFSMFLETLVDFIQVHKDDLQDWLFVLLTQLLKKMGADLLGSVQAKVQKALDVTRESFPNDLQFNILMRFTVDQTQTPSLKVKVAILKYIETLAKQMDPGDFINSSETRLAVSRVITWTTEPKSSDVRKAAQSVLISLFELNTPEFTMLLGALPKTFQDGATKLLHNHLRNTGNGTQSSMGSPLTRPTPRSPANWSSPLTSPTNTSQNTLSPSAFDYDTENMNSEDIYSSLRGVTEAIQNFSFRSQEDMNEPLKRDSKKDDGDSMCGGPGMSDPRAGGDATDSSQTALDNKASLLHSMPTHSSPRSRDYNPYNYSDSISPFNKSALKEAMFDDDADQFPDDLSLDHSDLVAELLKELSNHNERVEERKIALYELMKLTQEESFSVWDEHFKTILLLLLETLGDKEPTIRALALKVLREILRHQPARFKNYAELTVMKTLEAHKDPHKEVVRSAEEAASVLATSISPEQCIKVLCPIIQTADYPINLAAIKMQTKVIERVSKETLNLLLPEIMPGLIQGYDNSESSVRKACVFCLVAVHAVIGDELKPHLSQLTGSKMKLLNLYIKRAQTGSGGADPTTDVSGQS
Chain of UniProt Q9UJA2 (Q9UJA2 whole entry, looked up): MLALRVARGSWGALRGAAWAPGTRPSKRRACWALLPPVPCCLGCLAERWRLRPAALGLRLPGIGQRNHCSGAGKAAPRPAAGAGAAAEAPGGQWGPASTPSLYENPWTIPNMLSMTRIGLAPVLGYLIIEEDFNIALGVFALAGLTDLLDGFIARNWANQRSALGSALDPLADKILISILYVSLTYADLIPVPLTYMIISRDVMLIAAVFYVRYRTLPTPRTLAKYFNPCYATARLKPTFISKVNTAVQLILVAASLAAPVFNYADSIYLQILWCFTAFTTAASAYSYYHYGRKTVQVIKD
Chain of UniProt P30281 (P30281 whole entry, looked up): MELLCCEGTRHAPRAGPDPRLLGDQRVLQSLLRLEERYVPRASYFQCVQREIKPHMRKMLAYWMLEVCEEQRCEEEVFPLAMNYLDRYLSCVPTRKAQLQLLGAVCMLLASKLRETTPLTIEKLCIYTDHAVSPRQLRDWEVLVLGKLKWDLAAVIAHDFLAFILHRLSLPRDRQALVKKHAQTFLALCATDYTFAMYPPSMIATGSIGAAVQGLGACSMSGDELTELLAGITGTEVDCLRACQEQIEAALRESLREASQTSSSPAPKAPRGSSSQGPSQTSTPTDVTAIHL
Chain of UniProt Q8N4S0 (Q8N4S0 whole entry, looked up): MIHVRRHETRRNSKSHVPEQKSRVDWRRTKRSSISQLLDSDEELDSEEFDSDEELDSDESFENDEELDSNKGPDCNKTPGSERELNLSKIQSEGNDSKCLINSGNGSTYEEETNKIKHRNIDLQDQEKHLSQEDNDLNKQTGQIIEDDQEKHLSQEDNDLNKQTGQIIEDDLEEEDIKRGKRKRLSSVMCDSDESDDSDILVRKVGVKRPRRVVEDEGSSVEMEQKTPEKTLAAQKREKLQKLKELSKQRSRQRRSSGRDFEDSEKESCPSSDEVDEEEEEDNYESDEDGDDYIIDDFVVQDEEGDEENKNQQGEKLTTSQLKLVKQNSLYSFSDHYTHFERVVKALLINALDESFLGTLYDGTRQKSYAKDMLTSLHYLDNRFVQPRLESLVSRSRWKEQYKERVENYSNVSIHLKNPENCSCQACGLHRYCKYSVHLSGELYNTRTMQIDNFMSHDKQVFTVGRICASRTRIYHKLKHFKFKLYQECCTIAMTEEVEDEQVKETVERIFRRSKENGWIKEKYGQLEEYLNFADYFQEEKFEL
Chain of UniProt Q14677 (Q14677 whole entry, looked up): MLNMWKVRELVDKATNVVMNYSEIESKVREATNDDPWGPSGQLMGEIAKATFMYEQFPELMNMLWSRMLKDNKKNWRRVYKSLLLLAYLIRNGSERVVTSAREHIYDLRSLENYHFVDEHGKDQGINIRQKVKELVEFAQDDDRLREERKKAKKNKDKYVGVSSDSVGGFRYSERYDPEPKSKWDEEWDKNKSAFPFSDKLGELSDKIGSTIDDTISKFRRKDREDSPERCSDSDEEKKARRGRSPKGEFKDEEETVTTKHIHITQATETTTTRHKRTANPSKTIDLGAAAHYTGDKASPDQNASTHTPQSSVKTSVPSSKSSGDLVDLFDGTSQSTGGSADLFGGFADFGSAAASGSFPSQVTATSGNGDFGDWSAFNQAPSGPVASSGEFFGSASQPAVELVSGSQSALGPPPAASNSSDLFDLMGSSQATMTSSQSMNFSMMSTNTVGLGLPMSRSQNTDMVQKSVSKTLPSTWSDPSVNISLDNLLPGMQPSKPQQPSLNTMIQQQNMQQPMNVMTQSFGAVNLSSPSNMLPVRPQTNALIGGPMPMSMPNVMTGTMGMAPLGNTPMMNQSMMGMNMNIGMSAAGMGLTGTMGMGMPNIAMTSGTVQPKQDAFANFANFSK
Chain of UniProt P33552 (P33552 whole entry, looked up): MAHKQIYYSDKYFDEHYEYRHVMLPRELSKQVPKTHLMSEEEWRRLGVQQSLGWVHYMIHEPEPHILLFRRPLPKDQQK
Chain of UniProt P55210 (P55210 whole entry, looked up): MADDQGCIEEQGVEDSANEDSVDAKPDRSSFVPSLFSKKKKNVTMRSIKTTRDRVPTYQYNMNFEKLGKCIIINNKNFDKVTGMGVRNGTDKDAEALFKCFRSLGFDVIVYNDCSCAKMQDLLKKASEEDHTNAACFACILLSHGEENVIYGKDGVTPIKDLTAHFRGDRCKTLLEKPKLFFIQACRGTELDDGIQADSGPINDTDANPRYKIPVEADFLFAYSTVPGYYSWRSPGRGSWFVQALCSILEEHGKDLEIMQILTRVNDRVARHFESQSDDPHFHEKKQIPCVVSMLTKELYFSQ
Chain of UniProt Q7Z4R8 (Q7Z4R8 whole entry, looked up): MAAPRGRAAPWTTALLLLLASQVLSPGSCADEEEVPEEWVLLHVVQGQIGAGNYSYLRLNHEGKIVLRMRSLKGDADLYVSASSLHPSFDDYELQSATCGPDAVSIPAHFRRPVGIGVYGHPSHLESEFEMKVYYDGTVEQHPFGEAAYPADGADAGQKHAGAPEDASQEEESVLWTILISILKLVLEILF
Chain of UniProt A8MTT3 (A8MTT3 whole entry, looked up): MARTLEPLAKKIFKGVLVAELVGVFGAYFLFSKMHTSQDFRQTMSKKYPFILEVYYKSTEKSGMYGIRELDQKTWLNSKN
Chain of UniProt O75956 (O75956 whole entry, looked up): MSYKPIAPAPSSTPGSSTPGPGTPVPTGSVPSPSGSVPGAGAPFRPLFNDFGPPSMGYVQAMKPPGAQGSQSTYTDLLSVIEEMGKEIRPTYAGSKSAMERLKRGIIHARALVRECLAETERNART

Target	log2 fold change
CCM2 isoform 2 (UniProt Q9BSQ5)	-0.019
CCDC167 (UniProt Q9P0B6)	0.034
CCND3 (UniProt P30281)	-0.154
CEMIP2 (UniProt Q9UHN6)	0.04
CCDC82 (UniProt Q8N4S0)	0.021
CNOT4 isoform 9 (UniProt O95628)	0.02
CKS2 (UniProt P33552)	0.04
CFAP47 (UniProt Q6ZTR5)	-0.052
CCDC57 (UniProt Q2TAC2)	-0.044
C6orf120 (UniProt Q7Z4R8)	-0.013
CEBPZOS (UniProt A8MTT3)	0.203
CASP7 isoform 3 (UniProt P55210)	0
CLASP2 (UniProt O75122)	-0.003
COMMD1 (UniProt Q8N668)	-0.013
CS (UniProt F8VU34)	0.063
CLINT1 (UniProt Q14677)	0.16
CFAP58 (UniProt Q5T655)	-1.11 (active)
CRLS1 (UniProt Q9UJA2)	-0.036
CLCN5 isoform 2 (UniProt P51795)	-0.014
CDK2AP2 (UniProt O75956)	0.101
CLN3 (UniProt Q13286)	0.065
